Sampled rows, rich in hits. Any-hit rate of the full collection: about 8%.
KB-3-1 cytotox: KB-3-1 parental cell cytotoxicity. KB-3-1 viability, CellTiter-Glo ATP luminescence, 72 h. Potency, µM (series often up to 46.1 µM), usual class: cytotoxic. 400,000 compounds, 1.4% hits. AID 1347075; note: nearly all actives have a fitted effect of over 60% in size
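Cells are dispensed, compounds pinned in, plates held at 37 °C for 72 h, then CellTiter-Glo is added and luminescence read after 10 minutes. Cell line: parental KB-3-1 in phenol-red-free DMEM, 10% FBS.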
SW480 rerep: induces DNA re-replication in SW480 colon adenocarcinoma cells. 340,000 compounds, 1.8% hits. SW480 DNA re-replication, Hoechst DNA content imaging, 48 h. Potency, µM (doses to about 46.1 µM), actives largely listed as activators; note: nearly all actives have a fitted effect of over 55% in size
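250 cells/well; 23 nL cpd via pin tool; 48 hr, 37 C, 5% CO2; Hoechst 40 min; imager read of total nuclear intensity, ex 405/em 500-530 nm.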
HT1080 IDH1KD tx: HT-1080 IDH1 knockdown cell toxicity (counter line); Potency, µM (titrated, usually from 46.1 µM), hits mostly cytotoxic; 360,000 compounds, 2% hits; HT-1080 IDH1 knockdown viability, ATP luminescence, 48 h
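HT-1080-IDH1KD cells (IDH1 knocked down), 750/well in RPMI with 5% FBS, treated with compound 48 h at 37 degrees C. Viability by CellTiter-Glo luminescence, normalised to DMSO and no-cell wells; concentration-response curves classed.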
MCF10A rereplic: inducers of DNA re-replication in MCF 10A breast cells; 350,000 compounds, 2.9% hits; MCF 10A DNA re-replication, Hoechst nuclear intensity, 48 h; Potency, µM (doses to about 46.1 µM), actives largely listed as activators; note: nearly all actives have a fitted effect of over 50% in size
HT1080NT lethal: kills 2HG-producing HT-1080-NT fibrosarcoma cells; 360,000 compounds, 1.6% hits; Potency, µM (series often up to 46.1 µM), actives largely listed as cytotoxic; HT-1080-NT fibrosarcoma viability, CellTiter-Glo ATP luminescence, 48 h;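 note: NT is the 2HG producing partner of a matched IDH1 knockdown line; nearly all actives have a fitted effect of over 55% in size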
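Fibrosarcoma NT cells, 750 per well in 5% FBS RPMI, were exposed to compound for 48 hours. Viability: CellTiter-Glo luminescence.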
KB-V1 cytotox: KB-V1 MDR subline cytotoxicity. Potency, µM (top dose mostly 46.1 µM), most hits filed as cytotoxic. KB-V1 MDR cells viability, CellTiter-Glo, 72 h. AID 1347076. 400,000 compounds, 3.4% hits; note: nearly all actives have a fitted effect of over 60% in size
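qHTS viability screen in drug-selected KB-V1 MDR cells: 72 h compound treatment at 37 degrees C, ATP luminescence end point.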
Hits are given with their value; 0 = inactive; ? = inconclusive; - = not tested or not shown; [ ] = dose if it differs, or a comment. Calls come from the whole dose curve; as a rule, active = well fitted curve in the direction sought with a large enough effect; inconclusive = small, poorly fitted or top-dose-only effect, or another doubt; inactive = no such curve, though single readings can be large; an effect the other way counts as inactive or inconclusive.

SMILES	KB-3-1 cytotox	SW480 rerep	HT1080 IDH1KD tx	MCF10A rereplic	HT1080NT lethal	KB-V1 cytotox
CNC[C@@H](CC1CCCCC1)NC[C@H](CC(C)C)NCCc1cccc(C(F)(F)F)c1	?	?	?	7.3µM	23µM	?
Cc1[nH]c2ccccc2c1CN1CCC(CO)(Cc2ccccc2)CC1	0	0	0	0	0	0
CC1=NN(c2ccc([N+](=O)[O-])cc2)C(=O)/C1=C\N(C)C	?	0	8.2µM	0	8.2µM	10.3µM
O=C1NC(=Nc2ccc(O)cc2)S/C1=C/c1ccco1	?	2.91µM	?	4.61µM	?	8.2µM
O=C(O)C12CC3CC(C1)CC(n1ncc(NCc4ccco4)c(Cl)c1=O)(C3)C2	0	0	0	0	0	0
O=C(c1[nH]c(C(F)(F)F)nc1-c1ccccc1)N1CCN(c2ccccn2)CC1	?	-	23µM	-	?	?
COc1ccc(NC(=O)c2cccc(-c3ccc(O)cc3)c2)cn1	?	?	2.1µM	?	?	0
COc1ccc(CC(=O)NCC2(N3CCCCC3)CCCCC2)cc1	0	23µM	0	?	0	0
O=C(Nc1ccc(F)cc1F)c1ccc2c(c1)[nH]c(=O)n2Cc1ccc(F)cc1	0	0	0	5.8µM	0	0
O=C(CSc1cn[nH]n1)Nc1ccc(O)c(C(=O)O)c1	0	0	0	0	0	0
Cc1cc(NC(=O)CSc2nc3c(c(=O)n2-c2ccc(Br)cc2)SCC3)no1	0	?	0	8.2µM	0	?
CC1=C(CO)C(=O)OC([C@@H](C)C2CC[C@H]3C4C[C@H]5O[C@]56[C@@H](O)C=CC(=O)[C@]6(C)C4CC[C@]23C)C1 (stereo partly specified)	?	?	18µM	2.3µM	21µM	13µM
O=C(COc1cccc2c1CCN(Cc1ccc(Br)cc1)C2=O)N1CCOCC1	?	0	0	0	0	4.1µM
COc1ccccc1OCC(O)CN1CCN(C(=O)c2ccccc2)CC1 (stereo unspecified)	0	0	0	0	0	0
O=S(=O)(NC1c2cccc3cccc(c23)C1N1CCNCC1)c1ccccc1 (stereo unspecified)	0	0	?	0	?	0
Cc1oc(-c2ccccc2F)nc1CN1CCC(C(=O)NCc2cccnc2)CC1	0	0	0	0	0	0
COc1ccc(CNCCC(c2ccc(F)cc2)c2ccc(OC(C)C)cc2)cc1OC (stereo unspecified)	?	?	?	?	23.1µM	?
CC1CC(C)CN(CCCNC(=O)CC2Oc3ccccc3NC2=O)C1 (stereo unspecified)	0	0	0	0	0	0
Cc1cc(C)cc(OCc2nc3ncc(Br)cc3[nH]2)c1	1.3µM	5.2µM	?	?	?	1µM
CCOc1ccc2c(c1)[N+](C)(C)C(C)(C)C=C2C	8.2µM	0	0	0	0	0
CCCCOc1ccc(OC(=O)Nc2cc(Cl)ccc2OC)cc1	0	0	0	0	0	0
O=C(NC(=S)NCc1cccnc1)c1ccccc1[N+](=O)[O-]	0	0	0	0	0	23µM
CSc1cccc(NC(=O)/C=C/c2cccc(Cl)c2)c1	?	0	0	0	0	18µM
O=C(Nc1ccc2oc(-c3ccncc3)nc2c1)c1ccccc1	0	0	0	0	0	0
COc1cc(C(=O)Nc2ccc3c(c2)nc(C)n3C)cc(OC)c1OC	4.11µM	14.6µM	9.2µM	0	6.51µM	0
SMILES	KB-3-1 cytotox	SW480 rerep	HT1080 IDH1KD tx	MCF10A rereplic	HT1080NT lethal	KB-V1 cytotox
N#Cc1c2c(c(Cl)n3c1nc1ccccc13)CCCC2	0	-	-	-	-	0
Cc1ccc(C)c(N2CCN(CCCNC(=O)Cn3cc4c(n3)CCCCC4)CC2)c1	?	0	0	?	?	20.6µM
Cn1c(C(=O)N2CCN(c3ccc(Cl)cc3)CC2)cc2c(=O)[nH]c3ccccc3c21	0	0	0	?	0	0
Cc1cc(-c2nc3ncccc3o2)ccc1NC(=O)c1ccc([N+](=O)[O-])o1	0	0	0	?	0	0
O=C(NCCc1ccccc1)c1cccnc1N1CCCCCC1	0	0	0	26µM	0	?
Cc1ccc(COc2ccc(CNCCCN3CCCCCC3=O)cc2)cc1	?	18µM	0	?	0	0
COc1ccccc1CN1[C@@H](CC(=O)O)c2ccccc2S1(=O)=O	0	0	0	0	0	0
CN(C(=O)CN1C(=O)S/C(=C\c2ccc(F)cc2)C1=O)C1CCS(=O)(=O)C1 (stereo unspecified)	0	0	0	0	0	?
Cc1ccc(NNC(=O)CCc2ccccc2)c(C)c1	0	0	25.9µM	0	?	0
O=C(NC(=S)Nc1ccccc1Cl)C1CC1	0	0	0	0	0	0
CCCc1cc(-c2n[nH]c(C)c2-c2ccc(C(=O)OCC)o2)c(O)cc1O	0	0	?	0	?	0
CCc1cc(=O)oc2c(C)c(O[C@@H]3O[C@H](CO)[C@@H](O)[C@H](O)[C@H]3O)ccc12	0	?	0	0	0	?
CS(=O)(=O)N1N=C(c2ccco2)CC1c1ccc(Cl)cc1 (stereo unspecified)	0	0	0	0	0	16µM
COc1cccc(CN(C)C(=O)CNC(=O)c2cccs2)c1OC	0	0	0	0	0	?
CC(C)C[C@H](NC(=O)c1nc[nH]c1C(=O)N1CCN(c2ccccc2)CC1)C(=O)OCc1ccccc1	0	0[9.22 µM]	0	12µM	0	0
O=C(Nc1ccccc1Cl)N1CCN(Cc2ccc3c(c2)OCO3)CC1	0	0	0	0	0	0
O=S(=O)(c1cccs1)N1CCN(CC(O)COc2cc(Cl)ccc2Cl)CC1 (stereo unspecified)	?	0	?	?	0	8.2µM
Cc1onc(-c2ccccc2)c1C(=O)OCC(=O)Nc1ccc(Cl)cc1	0	0	0	0	0	0
O=C(CSc1ncnc2c1oc1ccccc12)Nc1cccc(F)c1	0	0	0	?	0	0
COC(=O)C(=NNc1c(C)n(C)n(-c2ccccc2)c1=O)C(=O)OC	0	0	0	0	?	0
CCOC(=O)c1oc2ccc3c(c2c1C)C(=O)CC1(CCN(C(=O)OCC)CC1)O3	?	0[9.22 µM]	0	0	0	0
CC[n+]1c(/C=C/Nc2ccccc2)oc2ccccc21	0	?	?	?	0	0
COc1ccc(C(C(=O)NC2CCCC2)N(C(=O)c2ccco2)c2ccc(OC)c(OC)c2)cc1 (stereo unspecified)	0	0	0	0	0	0
COc1cccc(CN(C)C(=O)c2cc(COc3c(F)cccc3F)on2)c1	0	0	0	0	0	0

Screening data deposited in PubChem by National Center for Advancing Translational Sciences (NCATS).
